# Measured values reported in PubChem BioAssay AID743167 (National Center for Advancing Translational Sciences (NCATS), 2013).
# Results filed as inconclusive are left out. Calls of active or inactive are those of the source. Calls come from the whole dose curve; as a rule, active = well fitted activation curve with a large enough effect; inconclusive = small, poorly fitted or top-dose-only effect; inactive = flat fitted curve, though single readings scatter.
# Assay: Extended Characterization of HPGD Inhibitors: PGE2 Assay in A549 Cells
# Settings: PGE2 HTRF level, 16 h
smiles,measurement,value
Cc1cccc(-n2cnc3cc(C(=O)N4CCCCCC4)ccc32)c1,Potency,2.96 µM (active)
